A short description of experiment [1]: Nuclear factor erythroid 2-related factor 2/antioxidant responsive element (Nrf2/ARE) small molecule agonists: qHTS cell viability counter screen in human keratinocytes (AID 1919968; active = well fitted curve in the direction sought with a large enough effect in the repeat runs; an effect the other way counts as inactive or inconclusive; also: nearly all actives have a fitted effect of over 55% in size; also: potency is read from the fitted curve at half-maximal effect). The essentials: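 After a 5 h attachment period, ARE-reporter keratinocytes were dosed with compounds in DMSO and then cultured 23 h at 37 C. Cell viability came from CellTiter-Fluor signal read after a further 1 h.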
Background: Quantitative high-throughput screening tests each substance at several concentrations.

Experiment [2] in a line: Nuclear factor erythroid 2-related factor 2/antioxidant responsive element (Nrf2/ARE) small molecule agonists: luciferase reporter gene qHTS assay in human keratinocytes (AID 1919969). Also: nearly all actives have a fitted effect of over 35% in size. Also: potency is read from the fitted curve at half-maximal effect. In general terms: In a reporter assay the amount or activity of a reporter protein is the signal.
Experiment [3] addresses Gonadotropin-releasing hormone receptor (Homo sapiens) (UniProt P30968). Nature of the experiment: Human gonadotropin-releasing hormone receptor (GnRHR) small molecule agonists, calcium flux assay in GnRHR-HEK293 cells (AID 1920063). Also: nearly all actives have a fitted effect of over 35% in size. The essentials: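 We seeded human GnRHR-expressing HEK293 cells for 18 hours, loaded them with calcium dye for an hour at 37 C, added test compounds, and recorded fluorescence intensity kinetically for three minutes.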

Experiment [4] addresses KiSS-1 receptor (Homo sapiens) (UniProt Q969F8). Description: Human kisspeptin (KISS1R) small molecule agonists, calcium flux assay in KISS1R-HEK293 cells (AID 1920064; active = well fitted curve in the direction sought with a large enough effect in the repeat runs; an effect the other way counts as inactive or inconclusive). The essentials:
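Kinetic calcium assay, 1 s sampling over 3 min at Ex/Em 480/540, in HEK293 cells engineered with human KISS1R; compounds delivered in DMSO after 1 h dye loading.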
A general note: Calcium assays in cells follow changes in intracellular calcium, usually with a dye or a luminescent sensor.

Experiment [5] in a line: G protein-coupled receptor (GPCR) small molecule agonists, calcium flux assay: HEK293 wild type cell line counter screen (AID 1920065). The essentials: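 Calcium-sensitive dye, loaded 1 h at 37 C into cells cultured 18 h, reports compound-evoked calcium release as fluorescence (Ex/Em 480/540), measured over 3 min. Agonist mode; 15-point titrations, triplicate.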
Experiment [6] in a line: p53 small molecule agonists, cell-based qHTS assay with human liver microsomes: qHTS cell viability counter screen (AID 1963579). Also: nearly all actives have a fitted effect of over 45% in size. The essentials:
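Luminescent CellTiter-Glo read-out, 30 min at room temperature, gauged cytotoxicity in p53RE-bla cells exposed 16 h at 37 C to DMSO-dissolved compounds with metabolic activation by human liver microsomes and NADPH, each 0.5 mg/mL final.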

Experiment [7] in a line: p53 small molecule agonists, cell-based qHTS assay: qHTS cell viability counter screen (AID 1963581). Also: nearly all actives have a fitted effect of over 45% in size. The essentials:
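Following 5 h attachment, HCT-116 p53RE-bla cells took up compound for 16 h at 37 C; the reporter was read with B/G FRET substrate (2 h RT), and viability then via CellTiter-Glo ATP luminescence.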

Experiment [8] can be described thus: cAMP Responsive Elements (CRE) small molecule antagonists, cell-based qHTS assay (AID 1963591; active = well fitted inhibition curve with a large enough effect in the signal ratio in the repeat runs, not every such curve was filed as active; the % refers to the signal ratio). The essentials:
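HEK293T cells carrying a CRE-driven beta-lactamase reporter receive compound and NKH477 (0.25 uM final) for 3 h. Fluorescence from LiveBLAzer B/G FRET substrate is read after 2 h at room temperature.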

The target in experiment [9] is Beta-2 adrenergic receptor (Homo sapiens) (UniProt P07550). Nature of the experiment: Adrenergic beta2 receptor (ADRB2) small molecule antagonists, cell-based qHTS assay (AID 1963592). Also: series mostly up to about 92 µM; nearly all actives have a fitted effect of over 50% in size. The essentials: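 Cells (CHO, stable ADRB2 overexpression) incubated 18-20hr at 37C; compounds added from DMSO; agonist mix (1nM isoproterenol, 100uM IBMX, 25uM Ro-20-1724) added; 0.5hr RT; d2-cAMP and anti-cAMP-cryptate added; 1hr RT; 665/615 nm read.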
Sequence of Beta-2 adrenergic receptor (Homo sapiens) (P07550 whole entry, looked up): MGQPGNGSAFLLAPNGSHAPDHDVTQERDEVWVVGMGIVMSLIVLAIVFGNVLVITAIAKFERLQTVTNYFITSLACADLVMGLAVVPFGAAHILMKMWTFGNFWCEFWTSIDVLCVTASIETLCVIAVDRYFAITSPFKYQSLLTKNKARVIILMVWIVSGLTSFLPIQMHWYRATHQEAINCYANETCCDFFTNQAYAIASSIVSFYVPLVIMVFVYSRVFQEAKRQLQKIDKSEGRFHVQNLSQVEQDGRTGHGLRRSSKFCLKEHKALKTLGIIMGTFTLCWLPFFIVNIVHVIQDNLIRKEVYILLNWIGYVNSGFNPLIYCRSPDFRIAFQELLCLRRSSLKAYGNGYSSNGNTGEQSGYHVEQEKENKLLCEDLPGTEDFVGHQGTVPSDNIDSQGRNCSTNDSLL

Experiment [10] shares this target. Description: Adrenergic beta2 receptor (ADRB2) small molecule agonists, cell-based qHTS assay (AID 1963593).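 Also: CHO cells stably overexpressing human ADRB2.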 The essentials: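 CHO cells stably over-expressing ADRB2 were plated overnight at 37C, then dosed with compounds plus a stimulation mix containing 100uM IBMX and 25uM Ro-20-1724 for 0.5hr at room temperature. cAMP was measured by HTRF competition, 1hr.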

The target in experiment [11] is D(2) dopamine receptor (Homo sapiens) (UniProt P14416). Description: Dopamine D2 receptor (DRD2) small molecule agonists, cell-based qHTS assay (AID 1963594). Also: nearly all actives have a fitted effect of over 35% in size. The essentials: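 cAMP accumulation in DRD2-HEK293 cells measured by HTRF after 1 h detection; compounds added 10 min before NKH477 (200nM […]) forskolin-analogue stimulation, 30 min at room temperature, with Ro20-1724 present at 0.1 mM final.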
Sequence of D(2) dopamine receptor (Homo sapiens) (P14416 whole entry, looked up): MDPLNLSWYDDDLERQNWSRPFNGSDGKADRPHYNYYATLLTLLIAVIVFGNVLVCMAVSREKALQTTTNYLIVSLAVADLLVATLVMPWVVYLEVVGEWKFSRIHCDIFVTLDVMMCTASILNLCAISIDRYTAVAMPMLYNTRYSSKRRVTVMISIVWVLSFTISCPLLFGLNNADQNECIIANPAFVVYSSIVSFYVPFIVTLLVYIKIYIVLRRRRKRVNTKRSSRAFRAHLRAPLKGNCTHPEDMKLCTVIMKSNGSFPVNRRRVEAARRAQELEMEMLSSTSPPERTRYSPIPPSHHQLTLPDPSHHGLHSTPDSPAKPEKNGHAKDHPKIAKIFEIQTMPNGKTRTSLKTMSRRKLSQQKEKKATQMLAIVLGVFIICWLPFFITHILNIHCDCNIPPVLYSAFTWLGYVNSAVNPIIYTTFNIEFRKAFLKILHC

Experiment [12] shares this target. Nature of the experiment: Dopamine D2 receptor (DRD2) small molecule antagonists, cell-based qHTS assay (AID 1963595; active = well fitted inhibition curve with a large enough effect in the signal ratio in the repeat runs, with a control signal flat; the % refers to the signal ratio). The essentials: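 Stable D2 receptor HEK293 line, 24 h after seeding. Compound preincubated 10 min, then quinpirole (12 nM) with forskolin analogue NKH477 (200 nM), 30 min, room temperature. Detection by time-resolved FRET of cAMP.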
Experiment [13] is described as follows: p53 small molecule agonists, cell-based qHTS assay with rat liver microsomes: qHTS cell viability counter screen (AID 1963580). Also: nearly all actives have a fitted effect of over 45% in size. The essentials:
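HCT-116 p53RE-bla, 4,000 cells/well, 5 h pre-incubation; cpd + rat liver microsomes 0.5 mg/mL + NADPH 0.5 mg/mL (final); 16 h, 37 C; CellTiter-Glo, 30 min RT; luminescence.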

The nature of experiment [14]: p53 small molecule agonists, cell-based qHTS assay (AID 1963582; active = well fitted activation curve with a large enough effect in the signal ratio in the repeat runs, not every such curve was filed as active; the % refers to the signal ratio). The essentials:
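In this cell-based concentration-response screen, a p53 response element drives beta-lactamase; cells received DMSO-borne compounds after 5 h culture and were incubated a further 16 h before FRET substrate development.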

The target in experiment [15] is 5-hydroxytryptamine receptor 2A (Homo sapiens) (UniProt P28223). Nature of the experiment: 5-hydroxytryptamine receptor 2A (HTR2A) small molecule antagonists, cell-based qHTS assay (AID 1963586). Also: nearly all actives have a fitted effect of over 45% in size. Also: potency is read from the fitted curve at half-maximal effect. The essentials: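 Antagonist-mode intracellular calcium assay: DOI (4 nM) added after 5 min compound pre-incubation at room temperature to dye-loaded HTR2A-CHO cells. Fluorescence followed for 3 min, sampled every second.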
Sequence of 5-hydroxytryptamine receptor 2A (Homo sapiens) (P28223 whole entry, looked up): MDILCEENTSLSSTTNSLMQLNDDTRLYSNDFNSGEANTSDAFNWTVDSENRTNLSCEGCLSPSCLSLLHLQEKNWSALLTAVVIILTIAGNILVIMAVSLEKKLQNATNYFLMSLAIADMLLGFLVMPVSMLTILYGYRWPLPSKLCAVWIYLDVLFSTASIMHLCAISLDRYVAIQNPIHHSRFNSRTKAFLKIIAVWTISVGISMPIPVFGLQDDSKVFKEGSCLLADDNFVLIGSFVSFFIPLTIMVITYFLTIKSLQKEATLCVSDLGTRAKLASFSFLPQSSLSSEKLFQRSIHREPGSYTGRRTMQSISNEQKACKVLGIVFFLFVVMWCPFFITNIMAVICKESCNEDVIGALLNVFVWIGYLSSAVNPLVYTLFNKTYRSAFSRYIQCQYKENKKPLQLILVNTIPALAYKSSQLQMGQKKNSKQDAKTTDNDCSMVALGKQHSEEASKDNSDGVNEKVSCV

The target is the same in experiment [16]. Nature of the experiment: 5-hydroxytryptamine receptor 2A (HTR2A) small molecule agonists, cell-based qHTS assay (AID 1963587). Also: nearly all actives have a fitted effect of over 30% in size. Also: potency is read from the fitted curve at half-maximal effect. The essentials:
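Kinetic calcium-flux fluorescence (2 min, 1 sec intervals) after compound addition in agonist mode. HTR2A-CHO cells were cultured 18 h, then dye-loaded 1 h at 37 C.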

Experiment [17] addresses Muscarinic acetylcholine receptor M1 (Homo sapiens) (UniProt P11229). Description: Cholinergic receptor muscarinic 1 (CHRM1) small molecule antagonists, cell-based qHTS assay (AID 1963588). Also: nearly all actives have a fitted effect of over 40% in size. Also: potency is read from the fitted curve at half-maximal effect. The essentials: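 CHRM1-CHO calcium-flux assay, antagonist mode. Cells were seeded 18 h, dye-loaded 1 h at 37 C and given compound for 5 min at RT, then acetylcholine was added at 50nM. FDSS fluorescence was read 3 min; 15 concentrations, three runs.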

The target is the same in experiment [18]. Nature of the experiment: Cholinergic receptor muscarinic 1 (CHRM1) small molecule agonists, cell-based qHTS assay (AID 1963589). Also: nearly all actives have a fitted effect of over 35% in size. The essentials: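 Measures agonist-induced intracellular calcium rise. Stable human CHRM1 CHO line, 1 h dye load at 37 C, compounds from DMSO, kinetic fluorescence read.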
The nature of experiment [19]: cAMP Responsive Elements (CRE) small molecule agonists, cell-based qHTS assay (AID 1963590). The essentials:
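A CRE-responsive beta-lactamase reporter in HEK 293T cells was used. Treatment ran 3 h at 37 C; detection used LiveBLAzer B/G FRET substrate for 2 h at room temperature.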

Experiment [20] is described as follows: p53 small molecule agonists, cell-based qHTS assay with human liver microsomes (AID 1963577).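 Also: p53 response element beta-lactamase reporter cells with liver microsomes plus NADPH.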 The essentials: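 p53RE-bla cells; 5 h settle, 37 C/5% CO2; cpd + HLM 0.5 mg/mL + NADPH 0.5 mg/mL (final); 16 h 37 C; LiveBLAzer 2 h RT dark; fluorescence readout.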

Values without a mark were called inactive. Records with an inconclusive call do not appear. Activity calls are given as the source filed them. Unless noted, calls follow the shape of the full dose curve.
% is scaled to controls: 0 for no effect and ±100 for the full control effect.

Sequence of KiSS-1 receptor (Homo sapiens) (Q969F8 whole entry, looked up): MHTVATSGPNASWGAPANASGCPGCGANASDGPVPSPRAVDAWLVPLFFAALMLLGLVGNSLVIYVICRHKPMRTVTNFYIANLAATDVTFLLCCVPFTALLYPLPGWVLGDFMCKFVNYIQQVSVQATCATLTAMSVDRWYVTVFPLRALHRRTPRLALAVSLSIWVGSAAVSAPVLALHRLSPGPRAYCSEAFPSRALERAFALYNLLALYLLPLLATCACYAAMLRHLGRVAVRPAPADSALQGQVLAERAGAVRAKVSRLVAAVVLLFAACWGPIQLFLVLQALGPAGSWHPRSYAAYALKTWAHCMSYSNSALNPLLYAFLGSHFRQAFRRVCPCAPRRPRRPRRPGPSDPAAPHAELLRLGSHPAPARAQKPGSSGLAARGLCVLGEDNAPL
Sequence of Gonadotropin-releasing hormone receptor (Homo sapiens) (P30968 whole entry, looked up): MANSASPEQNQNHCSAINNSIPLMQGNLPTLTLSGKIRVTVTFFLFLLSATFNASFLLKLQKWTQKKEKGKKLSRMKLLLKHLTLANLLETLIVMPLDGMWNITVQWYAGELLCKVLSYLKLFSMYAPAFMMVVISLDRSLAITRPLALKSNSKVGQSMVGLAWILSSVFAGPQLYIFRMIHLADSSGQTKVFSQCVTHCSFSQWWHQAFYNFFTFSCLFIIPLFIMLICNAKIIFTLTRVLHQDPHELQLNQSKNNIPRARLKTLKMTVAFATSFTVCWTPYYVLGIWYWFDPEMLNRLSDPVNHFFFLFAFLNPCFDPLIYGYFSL
Sequence of Muscarinic acetylcholine receptor M1 (Homo sapiens) (P11229 whole entry, looked up): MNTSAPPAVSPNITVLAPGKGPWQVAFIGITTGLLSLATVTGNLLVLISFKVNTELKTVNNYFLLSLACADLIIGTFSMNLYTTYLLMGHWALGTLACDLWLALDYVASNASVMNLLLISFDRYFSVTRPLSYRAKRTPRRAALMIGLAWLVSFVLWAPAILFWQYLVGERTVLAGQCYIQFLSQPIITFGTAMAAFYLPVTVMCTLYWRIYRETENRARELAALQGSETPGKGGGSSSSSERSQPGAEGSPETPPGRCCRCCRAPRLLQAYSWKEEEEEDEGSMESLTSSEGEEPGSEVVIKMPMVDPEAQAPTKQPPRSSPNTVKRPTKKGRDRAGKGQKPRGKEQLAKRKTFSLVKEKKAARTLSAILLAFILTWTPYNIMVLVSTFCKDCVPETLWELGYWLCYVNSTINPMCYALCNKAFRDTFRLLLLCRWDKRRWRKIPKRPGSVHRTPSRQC

`Cc1ccc2cc3c(ccc4ccccc43)c3c2c1CC3`: the Potency result in experiment [1], in [2], in experiment [3], in experiment [4], in experiment [5] and in experiment [6] was “inactive” in each case. The Potency entry in experiment [7], in [8], in experiment [9], in experiment [10], in experiment [11] and in [12] was “inactive” throughout.

Turning to `CCOP(=S)(OCC)Oc1ccc(Cl)cc1Cl`, the Potency entry in experiment [1], in experiment [2], in [3], in experiment [4], in experiment [5] and in [13] was “inactive” throughout. In addition, the Potency result in [7], in [14], in [15], in experiment [16], in experiment [17] and in experiment [18] was “inactive” in each case. Moreover, the Potency result in experiment [19], in [8], in experiment [9], in [10], in experiment [11] and in experiment [12] was “inactive” each time.

As to `c1ccc2nc(N3CCNCC3)ccc2c1`, the Potency result in experiment [1], in experiment [2], in [3], in experiment [4], in experiment [5] and in [6] was “inactive” throughout. Also, the Potency result in experiment [13], in experiment [17], in experiment [19], in experiment [8], in experiment [9] and in experiment [11] was “inactive” in each case. For the same compound, the Potency result in experiment [12] was “inactive”. The Potency in experiment [15] is 0.0033 µM (active); in [16], 0.0048 µM (active).

Consider `C1CCC(C2CCCCC2)CC1`, for which the Potency entry in experiment [1], in experiment [2], in [3], in [4], in [5] and in experiment [6] was “inactive” in each case. Further, the Potency result in experiment [7], in experiment [15], in [16], in [17], in [18] and in experiment [9] was “inactive” throughout. In addition, the Potency entry in experiment [10], in experiment [11] and in experiment [12] was “inactive” throughout.

For `CC(C)C(Br)C(=O)NC(N)=O` (stereo not given), the Potency result in [1], in experiment [2], in experiment [3], in experiment [4], in experiment [5] and in experiment [6] was “inactive” throughout. In addition, the Potency result in experiment [13], in experiment [19], in [8], in experiment [9], in [11] and in experiment [12] was “inactive” in each case.

Turning to `CCCCOP(=O)(O)OCCCC`, the Potency result in experiment [1], in [2], in experiment [3], in [4], in [5] and in experiment [6] was “inactive” in each case. For the same compound, the Potency entry in experiment [13], in experiment [15], in experiment [16], in [17], in experiment [18] and in experiment [19] was “inactive” throughout. In addition, the Potency entry in experiment [8], in [10], in [11] and in [12] was “inactive” each time.

Regarding `CCCN(CCC)c1c([N+](=O)[O-])cc(S(C)(=O)=O)cc1[N+](=O)[O-]`, the Potency result in experiment [1], in experiment [2], in [3], in experiment [4], in experiment [5] and in experiment [6] was “inactive” throughout. Further, the Potency result in [13], in experiment [15], in experiment [16], in experiment [18], in experiment [8] and in experiment [9] was “inactive” each time. In addition, the Potency entry in experiment [10], in experiment [11] and in [12] was “inactive” each time. In experiment [17], the Potency was 10.6 µM (active).

Take `Nc1c(Br)cc(Br)c2c1C(=O)c1ccccc1C2=O`: the values for the activity change, negative = cytotoxicity in experiment [1], in [6] and in experiment [13] were -10.3% [at 19 µM], 2.22% [at 13.5 µM] and -8.42% [at 13.5 µM], respectively. Also, in experiment [2], the activity, positive = activation is 4.98% [at 19 µM]. Further, the activity change in [3] is 1.8% [at 11.8 µM, hits give high values]. Besides, the activation in experiment [4] is 7.67% [at 15.8 µM]; in experiment [5] it was 0.165% [at 11.8 µM]; in experiment [16], -1.81% [at 15.9 µM]; in [18], -0.118% [at 15.8 µM]; in [19] it was -1.39% [at 19 µM]. Further, the activity, negative = inhibition in [15] is 6.3% [at 12.7 µM]; in experiment [17] it was -4.93% [at 12.6 µM]. Besides, the activity change, negative = inhibition in experiment [9] was 17.4% [at 19 µM]; in experiment [12], 9% [at 18.9 µM].

Regarding `Cc1c(Cl)c(=O)oc2cc(OP(=O)(OCCCl)OCCCl)ccc12`, the Potency entry in experiment [1], in experiment [2], in experiment [3], in experiment [4], in experiment [5] and in [13] was “inactive” throughout. Also, the Potency entry in [14], in experiment [15], in [16], in experiment [17], in experiment [18] and in [9] was “inactive” in each case. The Potency entry in [12] was “inactive”.

Regarding `CCCCN(CCCC)C(=S)[S-].CCCCN(CCCC)C(=S)[S-].[Ni+2]`, the Potency was 8.42 µM (active) in experiment [1] and 2.99 µM (active) in [2]. Further, the Potency entry in experiment [3], in experiment [4], in [6], in [13], in experiment [7] and in [15] was “inactive” in each case. The Potency result in experiment [16], in experiment [17], in [18], in experiment [19], in [8] and in [9] was “inactive” in each case. Moreover, the Potency result in [11] and in experiment [12] was “inactive” in each case.

On to `Oc1cccc(-c2ccccc2)c1`, for which the Potency result in experiment [1], in [2], in [3], in [4], in experiment [20] and in experiment [6] was “inactive” in each case. Also, the Potency result in experiment [7], in [14], in [15], in experiment [16], in experiment [17] and in experiment [18] was “inactive” throughout. Moreover, the Potency entry in experiment [19], in [8], in experiment [9], in experiment [10], in experiment [11] and in experiment [12] was “inactive” throughout.

The values are drawn from PubChem BioAssay (Tox21).
